Results from PubChem BioAssay AID1159580 (chemical genetic matrix, 2015).
The campaign covered roughly 5,500 compounds. About 2,000 (36%) were called active. Another 18% or so got no clear call; they are omitted. Rule as the data show it: active = normalized growth mostly below about 0.91 (no sharp cut-off); inconclusive = no clear call, values can overlap the other calls; inactive = mostly above about 0.92. The list shows a part of the results.

Test: chemical genetic growth profiling, strain panel (AID 1159580);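 also: tested at 20 µM; growth read once vehicle control cultures reached saturation at 30 °C; 1 = growth at the plate median or of vehicle wells; lower values mean less growth of the strain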
Conditions: growth OD

Measured: normalized growth

O=C(/C=C(\O)c1ccccc1)c1ccccc1O
inactive: S. cerevisiae deletion strains, locus YBR021W, strain FUR4, hits give low values 0.939 | S. cerevisiae deletion strains, locus YDL005C, strain med2, hits give low values 0.941 | S. cerevisiae deletion strains, locus YDR195W, strain ref2 1.06 | S. cerevisiae deletion strains, locus YGL078C, strain dbp3, hits give low values 0.986 | S. cerevisiae deletion strains, locus YGR078C, strain PAC10, hits give low values 0.914 | S. cerevisiae deletion strains, locus YGR252W, strain gcn5, hits give low values 0.872 | S. cerevisiae deletion strains, locus YHR013C, strain ard1, hits give low values 0.865 | S. cerevisiae deletion strains, locus YHR094C, strain hxt1, hits give low values 0.935 | S. cerevisiae deletion strains, locus YIL125W, strain kgd1, hits give low values 0.98 | S. cerevisiae deletion strains, locus YJL115W, strain asf1, hits give low values 0.94 | S. cerevisiae deletion strains, locus YJL168C, strain set2, hits give low values 0.958 | S. cerevisiae deletion strains, locus YKL068W, hits give low values 0.969 | S. cerevisiae deletion strains, locus YKL085W, strain MDH1 (second series), hits give low values 0.963 | S. cerevisiae deletion strains, locus YKL085W, strain MDH1, hits give low values 0.963 | S. cerevisiae deletion strains, locus YLR102C, strain apc9, hits give low values 0.997 | S. cerevisiae deletion strains, locus YLR342W, strain FKS1 (second series), hits give low values 0.849 | S. cerevisiae deletion strains, locus YLR384C, strain iki3, hits give low values 0.92 | S. cerevisiae deletion strains, locus YMR078C, strain ctf18, hits give low values 0.948 | S. cerevisiae deletion strains, locus YMR125W, strain sto1, hits give low values 0.991 | S. cerevisiae deletion strains, locus YNL067W, strain RPL9B, hits give low values 0.929 | S. cerevisiae deletion strains, locus YNL128W, strain TEP1, hits give low values 0.855 | S. cerevisiae deletion strains, locus YNL248C, strain rpa49, hits give low values 0.91 | S. cerevisiae deletion strains, locus YNL250W, strain rad50, hits give low values 0.97 | S. cerevisiae deletion strains, locus YNL271C, strain bni1, hits give low values 0.951 | S. cerevisiae deletion strains, locus YNL298W, strain CLA4, hits give low values 0.926 | S. cerevisiae deletion strains, locus YNL307C, strain MCK1, hits give low values 0.928 | S. cerevisiae deletion strains, locus YOL012C, strain htz1 0.3 | S. cerevisiae deletion strains, locus YOR061W, strain CKA2, hits give low values 0.93 | S. cerevisiae deletion strains, locus YOR080W, strain dia2, hits give low values 0.929 | S. cerevisiae deletion strains, locus YOR136W, strain idh2, hits give low values 0.939 | S. cerevisiae deletion strains, locus YOR316C, strain cot1, hits give low values 0.941 | S. cerevisiae deletion strains, locus YPL106C, strain sse1, hits give low values 0.933 | S. cerevisiae deletion strains, locus YPR119W, strain clb2, hits give low values 0.951 | S. cerevisiae deletion strains, locus YPR141C, strain kar3, hits give low values 0.967
active: S. cerevisiae deletion strains, locus YAL021C, strain ccr4, hits give low values 0.843 | S. cerevisiae deletion strains, locus YAL026C, strain drs2, hits give low values 0.775 | S. cerevisiae deletion strains, locus YAL030W, strain snc1, hits give low values 0.827 | S. cerevisiae deletion strains, locus YBL061C, strain skt5, hits give low values 0.776 | S. cerevisiae deletion strains, locus YBR009C, strain hhf1, hits give low values 0.667 | S. cerevisiae deletion strains, locus YBR023C, strain chs3, hits give low values 0.778 | S. cerevisiae deletion strains, locus YBR171W, strain sec66, hits give low values 0.807 | S. cerevisiae deletion strains, locus YBR229C, strain ROT2, hits give low values 0.778 | S. cerevisiae deletion strains, locus YBR231C, strain swc5, hits give low values 0.65 | S. cerevisiae deletion strains, locus YBR279W, strain paf1, hits give low values 0.865 | S. cerevisiae deletion strains, locus YCL011C, strain gbp2, hits give low values 0.681 | S. cerevisiae deletion strains, locus YCL016C, strain dcc1, hits give low values 0.836 | S. cerevisiae deletion strains, locus YCL029C, strain bik1, hits give low values 0.593 | S. cerevisiae deletion strains, locus YCL061C, strain MRC1, hits give low values 0.812 | S. cerevisiae deletion strains, locus YCL069W, strain vba3, hits give low values 0.843 | S. cerevisiae deletion strains, locus YCR088W, strain abp1, hits give low values 0.877 | S. cerevisiae deletion strains, locus YDL035C, strain GPR1, hits give low values 0.791 | S. cerevisiae deletion strains, locus YDL040C, strain nat1, hits give low values 0.918 | S. cerevisiae deletion strains, locus YDL074C, strain BRE1, hits give low values 0.28 | S. cerevisiae deletion strains, locus YDL101C, strain DUN1, hits give low values 0.595 | S. cerevisiae deletion strains, locus YDL134C, strain PPH21, hits give low values 0.827 | S. cerevisiae deletion strains, locus YDL185W, strain tfp1, hits give low values 0.817 | S. cerevisiae deletion strains, locus YDL192W, strain arf1, hits give low values 0.776 | S. cerevisiae deletion strains, locus YDR001C, strain nth1, hits give low values 0.903 | S. cerevisiae deletion strains, locus YDR069C, strain doa4, hits give low values 0.701 | S. cerevisiae deletion strains, locus YDR101C, strain arx1, hits give low values 0.665 | S. cerevisiae deletion strains, locus YDR137W, strain rgp1, hits give low values 0.402 | S. cerevisiae deletion strains, locus YDR159W, strain sac3, hits give low values 0.682 | S. cerevisiae deletion strains, locus YDR162C, strain NBP2, hits give low values 0.794 | S. cerevisiae deletion strains, locus YDR297W, strain sur2, hits give low values 0.856 | S. cerevisiae deletion strains, locus YDR318W, strain mcm21, hits give low values 0.844 | S. cerevisiae deletion strains, locus YDR334W, strain swr1, hits give low values 0.687 | S. cerevisiae deletion strains, locus YDR335W, strain msn5, hits give low values 0.857 | S. cerevisiae deletion strains, locus YDR388W, hits give low values 0.736 | S. cerevisiae deletion strains, locus YDR392W, strain spt3, hits give low values 0.71 | S. cerevisiae deletion strains, locus YDR502C, strain sam2, hits give low values 0.845 | S. cerevisiae deletion strains, locus YEL003W, strain gim4, hits give low values 0.709 | S. cerevisiae deletion strains, locus YEL037C, strain rad23, hits give low values 0.868 | S. cerevisiae deletion strains, locus YEL061C, strain CIN8 (second series), hits give low values 0.903 | S. cerevisiae deletion strains, locus YEL061C, strain CIN8, hits give low values 0.826 | S. cerevisiae deletion strains, locus YER015W, strain faa2, hits give low values 0.685 | S. cerevisiae deletion strains, locus YER016W, strain bim1, hits give low values 0.88 | S. cerevisiae deletion strains, locus YER110C, hits give low values 0.787 | S. cerevisiae deletion strains, locus YER111C, strain swi4, hits give low values 0.871 | S. cerevisiae deletion strains, locus YER155C, strain BEM2 (second series), hits give low values 0.755 | S. cerevisiae deletion strains, locus YER155C, strain BEM2, hits give low values 0.413 | S. cerevisiae deletion strains, locus YER167W, strain BCK2, hits give low values 0.554 | S. cerevisiae deletion strains, locus YFR010W, strain ubp6, hits give low values 0.766 | S. cerevisiae deletion strains, locus YGL086W, strain mad1, hits give low values 0.794 | S. cerevisiae deletion strains, locus YGL167C, strain pmr1, hits give low values 0.895 | S. cerevisiae deletion strains, locus YGL173C, strain kem1, hits give low values 0.779 | S. cerevisiae deletion strains, locus YGL227W, strain vid30, hits give low values 0.906 | S. cerevisiae deletion strains, locus YGL240W, strain doc1, hits give low values 0.758 | S. cerevisiae deletion strains, locus YGL248W, strain PDE1, hits give low values 0.491 | S. cerevisiae deletion strains, locus YGL253W, strain hxk2, hits give low values 0.543 | S. cerevisiae deletion strains, locus YGR135W, strain pre9, hits give low values 0.836 | S. cerevisiae deletion strains, locus YHR027C, strain rpn1, hits give low values 0.637 | S. cerevisiae deletion strains, locus YHR030C, strain SLT2, hits give low values 0.854 | S. cerevisiae deletion strains, locus YHR079C, strain IRE1 (second series), hits give low values 0.554 | S. cerevisiae deletion strains, locus YHR129C, strain ARP1, hits give low values 0.527 | S. cerevisiae deletion strains, locus YHR142W, strain chs7, hits give low values 0.648 | S. cerevisiae deletion strains, locus YHR200W, strain rpn10, hits give low values 0.863 | S. cerevisiae deletion strains, locus YIL066C, strain RNR3, hits give low values 0.696 | S. cerevisiae deletion strains, locus YIL073C, strain SPO22, hits give low values 0.301 | S. cerevisiae deletion strains, locus YIR030C, strain dcg1, hits give low values 0.592 | S. cerevisiae deletion strains, locus YJL092W, strain hpr5, hits give low values 0.87 | S. cerevisiae deletion strains, locus YJL095W, strain BCK1 (second series), hits give low values 0.741 | S. cerevisiae deletion strains, locus YJL095W, strain BCK1, hits give low values 0.254 | S. cerevisiae deletion strains, locus YJL129C, strain trk1, hits give low values 0.741 | S. cerevisiae deletion strains, locus YJL134W, strain LCB3, hits give low values 0.908 | S. cerevisiae deletion strains, locus YJL154C, strain vps35, hits give low values 0.918 | S. cerevisiae deletion strains, locus YJL164C, strain tpk1, hits give low values 0.695 | S. cerevisiae deletion strains, locus YJL166W, strain qcr8, hits give low values 0.546 | S. cerevisiae deletion strains, locus YJL187C, strain SWE1 (second series), hits give low values 0.456 | S. cerevisiae deletion strains, locus YJL187C, strain SWE1, hits give low values 0.785 | S. cerevisiae deletion strains, locus YKL009W, strain mrt4, hits give low values 0.78 | S. cerevisiae deletion strains, locus YKL160W, strain elf1, hits give low values 0.823 | S. cerevisiae deletion strains, locus YKL190W, strain CNB1, hits give low values 0.902 | S. cerevisiae deletion strains, locus YKR001C, strain vps1, hits give low values 0.73 | S. cerevisiae deletion strains, locus YKR026C, strain gcn3, hits give low values 0.895 | S. cerevisiae deletion strains, locus YKR091W, strain srl3, hits give low values 0.904 | S. cerevisiae deletion strains, locus YLL001W, strain dnm1, hits give low values 0.769 | S. cerevisiae deletion strains, locus YLL026W, hits give low values 0.864 | S. cerevisiae deletion strains, locus YLL041C, strain sdh2, hits give low values 0.869 | S. cerevisiae deletion strains, locus YLR027C, strain aat2, hits give low values 0.685 | S. cerevisiae deletion strains, locus YLR039C, strain RIC1, hits give low values 0.137 | S. cerevisiae deletion strains, locus YLR058C, strain SHM2, hits give low values 0.442 | S. cerevisiae deletion strains, locus YLR221C, strain rsa3, hits give low values 0.601 | S. cerevisiae deletion strains, locus YLR258W, strain gsy2, hits give low values 0.818 | S. cerevisiae deletion strains, locus YLR262C, strain YPT6 (second series), hits give low values 0.391 | S. cerevisiae deletion strains, locus YLR262C, strain YPT6, hits give low values 0.463 | S. cerevisiae deletion strains, locus YLR268W, strain sec22, hits give low values 0.836 | S. cerevisiae deletion strains, locus YLR320W, strain mms22, hits give low values 0.767 | S. cerevisiae deletion strains, locus YLR342W, strain FKS1, hits give low values 0.903 | S. cerevisiae deletion strains, locus YLR357W, strain rsc2, hits give low values 0.785 | S. cerevisiae deletion strains, locus YLR370C, strain arc18, hits give low values 0.864 | S. cerevisiae deletion strains, locus YLR371W, strain rom2, hits give low values 0.801 | S. cerevisiae deletion strains, locus YLR418C, strain cdc73, hits give low values 0.64 | S. cerevisiae deletion strains, locus YML016C, strain PPZ1, hits give low values 0.633 | S. cerevisiae deletion strains, locus YML032C, strain rad52, hits give low values 0.453 | S. cerevisiae deletion strains, locus YML120C, strain ndi1, hits give low values 0.589 | S. cerevisiae deletion strains, locus YML124C, strain tub3, hits give low values 0.901 | S. cerevisiae deletion strains, locus YMR058W, strain fet3, hits give low values 0.21 | S. cerevisiae deletion strains, locus YMR129W, hits give low values 0.847 | S. cerevisiae deletion strains, locus YMR205C, strain PFK2, hits give low values 0.613 | S. cerevisiae deletion strains, locus YMR223W, strain ubp8, hits give low values 0.826 | S. cerevisiae deletion strains, locus YMR231W, strain pep5, hits give low values 0.083 | S. cerevisiae deletion strains, locus YMR307W, strain GAS1, hits give low values 0.523 | S. cerevisiae deletion strains, locus YNL071W, strain lat1, hits give low values 0.581 | S. cerevisiae deletion strains, locus YNL153C, strain GIM3, hits give low values 0.582 | S. cerevisiae deletion strains, locus YNL209W, strain ssb2, hits give low values 0.648 | S. cerevisiae deletion strains, locus YNL233W, strain BNI4, hits give low values 0.707 | S. cerevisiae deletion strains, locus YNL322C, strain KRE1 (second series), hits give low values 0.789 | S. cerevisiae deletion strains, locus YNR049C, strain mso1, hits give low values 0.892 | S. cerevisiae deletion strains, locus YNR052C, strain pop2, hits give low values 0.556 | S. cerevisiae deletion strains, locus YOL147C, strain pex11, hits give low values 0.531 | S. cerevisiae deletion strains, locus YOR001W, strain rrp6, hits give low values 0.733 | S. cerevisiae deletion strains, locus YOR069W, strain VPS5, hits give low values 0.719 | S. cerevisiae deletion strains, locus YOR070C, strain gyp1, hits give low values 0.921 | S. cerevisiae deletion strains, locus YOR083W, strain WHI5, hits give low values 0.745 | S. cerevisiae deletion strains, locus YOR106W, strain vam3, hits give low values 0.0896 | S. cerevisiae deletion strains, locus YOR144C, strain elg1, hits give low values 0.724 | S. cerevisiae deletion strains, locus YOR184W, strain ser1, hits give low values 0.703 | S. cerevisiae deletion strains, locus YOR265W, strain rbl2, hits give low values 0.849 | S. cerevisiae deletion strains, locus YOR270C, strain vph1, hits give low values 0.607 | S. cerevisiae deletion strains, locus YOR290C, strain snf2, hits give low values 0.676 | S. cerevisiae deletion strains, locus YPL051W, strain arl3, hits give low values 0.568 | S. cerevisiae deletion strains, locus YPL078C, strain atp4, hits give low values 0.795 | S. cerevisiae deletion strains, locus YPL240C, strain hsp82, hits give low values 0.78 | S. cerevisiae deletion strains, locus YPL241C, strain CIN2, hits give low values 0.928 | S. cerevisiae deletion strains, locus YPR163C, strain tif3, hits give low values 0.755 | S. cerevisiae deletion strains, locus YPR167C, strain met16, hits give low values 0.852 | S. cerevisiae deletion strains, strain wtn01, hits give low values 0.843 | S. cerevisiae strains, strain wild type, hits give low values 0.545
